Compound activity as filed in PubChem BioAssay.
HTT-AS act – Primary qHTS for Identification of Small Molecule Activators of Huntingtin-Antisense Promoter Activity | HEK293 HTT-AS promoter firefly luciferase reporter, 24 h; response scale: percent change from vehicle, -100% = no light | Potency, µM (doses to about 57.5 µM), inactives show at the highest dose activity change, positive = activation, hits mostly activators | 0.24% of 48,000 active | AID 1508624, 2021; further: potency means the concentration at half of the fitted maximal effect; nearly all actives have a fitted effect of over 55% in size
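Luminescence was read after Dual-Glo reagent and a 10 min room-temperature incubation. Values were normalized to vehicle (0% activity) and zero RLU (-100% activity). Reporter HEK293 cells had been exposed to compounds (up to 57.5 uM final) for 24 h.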
DRV1 agonist – qHTS for Agonists of Human Resolvin D1 Receptor DRV1; AID 1346428, 2018; CHO-K1 GPR32 beta-arrestin PathHunter luminescence, 90 min; zero percent set by DMSO-only wells; activation, % at 76.9 µM; 2.5% of 48,000 active; Probable G-protein coupled receptor 32 (Homo sapiens), O75388;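 active means activation of at least 60% and not above a set upper limit, about 1 call in 100 departs from these limits; inconclusive means activation of 40% to 60%, or above that upper limit; inactive means activation under 40%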; further: 0% is about no effect
Target sequence (O75388 whole entry, looked up): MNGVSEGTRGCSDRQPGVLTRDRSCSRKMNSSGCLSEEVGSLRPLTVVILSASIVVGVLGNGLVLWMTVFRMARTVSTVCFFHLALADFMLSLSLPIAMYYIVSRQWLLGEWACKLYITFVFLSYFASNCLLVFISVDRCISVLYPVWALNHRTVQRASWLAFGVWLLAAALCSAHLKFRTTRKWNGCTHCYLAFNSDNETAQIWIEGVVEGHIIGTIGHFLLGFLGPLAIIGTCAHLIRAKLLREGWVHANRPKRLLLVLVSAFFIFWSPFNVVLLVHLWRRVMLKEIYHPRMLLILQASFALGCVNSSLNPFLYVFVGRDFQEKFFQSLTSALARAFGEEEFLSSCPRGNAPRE
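Engineered CHO-K1 line co-expressing GPR32-ProLink and EA-beta-arrestin. Compound treatment lasted 90 min at 37 °C. Luminescence was recorded after 1 h with substrate at ambient temperature, relative to DMSO basal wells.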
HTT prom inh – Primary qHTS for Identification of Small Molecule Inhibitors of Huntingtin Promoter Activity; HEK293 HTT promoter firefly luciferase reporter, 24 h; Potency, µM (titrated, usually from 57.5 µM), inactives show at the top dose activity change, negative = inhibition, actives largely listed as inhibitors; 0.93% of 48,000 active; AID 1508623, 2021; further: potency means the concentration at half of the fitted maximal effect; nearly all actives have a fitted effect of over 50% in size
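HEK293 luciferase promoter-reporter cells (2,500/well) plated 24 h, then compounds added at up to 57.5 uM final for 24 h at 37 °C. Firefly luminescence by Dual-Glo, normalized to vehicle (0%) and zero RLU (-100%).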
* hit, by the source's call; ? = inconclusive; / = no result shown; [ ] = dose if it differs, or a comment. Most compounds without a hit are left out; they make up all but 3.7% or so of the library. Unless noted, the call rests on the fitted dose curve; in most records, active means well fitted curve in the direction sought with a large enough effect; inconclusive means small, poorly fitted or top-dose-only effect, or another doubt; inactive means no such curve, though single readings can be large; an effect the other way counts as inactive or inconclusive.

SMILES	HTT-AS act	DRV1 agonist	HTT prom inh
COc1cc(NS(=O)(=O)c2cc(Br)cc3c2N(C(=O)C2CC2)CC3)cc(OC)c1	-96.2%	3.4	15.8µM*
Cc1ccc(Cl)cc1N1CCN(C(=O)CCS(=O)(=O)c2ccc3c(c2)oc(=O)n3C)CC1	-31.4%	1.9	?
O=C(CN1C(=O)COc2ccc(Cl)cc21)Nc1cccc(F)c1	-14.6%	-13.0	?
COc1ccc(OC)c(CNc2ncnc3c2nc2n3CCCC2)c1	-19.7%	-11.4	-21.1%
COc1cc(CN(C(=O)c2ccc(OC(C)C)cc2)c2ccccn2)cc(OC)c1OC	-54.1%	32.5	15.8µM*
CCn1c(=O)cc(OCC(=O)N2CCN(c3ccc(F)cc3)CC2)c2ccccc21	-18.4%	29.1	-6.3%
CO[C@@H]1[C@@H](OC)[C@H](C)[C@@](O)(CC(=O)O)O[C@H]1[C@H](C)[C@H]1O[C@@]2(CC[C@@](C)([C@H]3CC[C@@](C)([C@@H]4O[C@@H]([C@H]5O[C@](C)(O)[C@H](C)C[C@@H]5C)C[C@@H]4OC4C[C@H](OC)[C@@H](OC)[C@H](C)O4)O3)O2)C[C@H](O)[C@H]1C (some centres not stated)	-68.6%	?	?
CC(C)C(=O)Nc1ncc(-c2cc(C(F)F)nn2-c2c(Cl)cccc2Cl)s1	-37.8%	/	?
CC(Oc1ccc(F)cc1)C(=O)N1CCC(c2nc3ccccc3s2)CC1 (configuration not stated)	-36.1%	67.2*	?
Cc1ccc(NS(=O)(=O)c2cc(Br)cc3c2N(C(=O)C2CC2)CC3)cc1C	-61.8%	31.3	5.62µM*
CCOc1ccc(-c2cc(CCCC(=O)NCCc3cc(OC)c(OC)c(OC)c3)no2)cc1	-78.8%	72.4*	15.8µM*
COc1ccc(NC(=O)CN(C)S(=O)(=O)c2ccc3[nH]c4c(c3c2)CCCC4)cc1Cl	-34.5%	90.6*	0.0%
CC(N[C@H]1CCCC[C@H]1NC(=O)c1ccc(Cl)cc1)c1cccc2ccccc12 (some centres not stated)	-26.2%	/	-17.8%
Cc1ccc2cccc(NC(=O)C(C)Oc3ccc(Cl)cc3Cl)c2n1 (configuration not stated)	6.9%	-30.2	-21.7%
COc1ccc(C)cc1NC(=O)c1nnn(CC(=O)Nc2c(C)cccc2C)c1N	-2.9%	1.6	-4.5%
O=C(COc1ccc(F)cc1)OCc1cc(=O)n2nc(C3CC3)sc2n1	-8.4%	96.8*	-13.5%
CCN[C@@H]1C[C@H](N)[C@@H](OC2OC(CN)=CCC2N)[C@H](O)[C@H]1O[C@H]1OC[C@](C)(O)[C@H](NC)[C@H]1O (some centres not stated)	-3.5%[0.74 µM]	8.1	4.2%[0.739 µM]
CN1[C@@H]2CC[C@H]1CC(NC(=O)n1c(=O)[nH]c3ccccc31)C2 (some centres not stated)	-3.7%	-6.5	3.3%
CCN(CC)c1ccc(C(=C2C=CC(=[N+](CC)CC)C=C2)c2cc(S(=O)(=O)O)ccc2S(=O)(=O)[O-])cc1	-55.8%	-77.8	?
CCOc1ccc(CCNC(=O)c2ccc3[nH]c(C)c(C)c3c2)cc1	-19.1%	72.4*	-20.8%
CCc1ccc(CNC(=O)COc2cc(=O)n(CC)c3ccccc23)cc1	-28.7%	116.9*	-39.4%[11.5 µM]
CCOC(=O)c1ccc(NC(=O)CN2C(=O)c3cccnc3Sc3ccccc32)cc1	18.6%	-5.0	21.6%
Cc1ccc(N(CC(=O)Nc2ccc(C)c(F)c2)S(=O)(=O)c2c(C)n[nH]c2C)cc1	-22.4%	102.3*	-25.5%
O=c1cc[nH]c(=O)[nH]1	1.6%	44.7	0.3%
CCOc1ccc(CCNC(=O)Cn2c(-c3cccs3)cc3cc(F)ccc32)cc1OCC	-39.7%	112.0*	?
SMILES	HTT-AS act	DRV1 agonist	HTT prom inh
O=C(NCCc1csc(-c2cccnc2)n1)c1cccc(C(F)(F)F)c1	-38.8%	68.4*	?
CCCSc1ncc(Cl)c(C(=O)Nc2c(C(=O)c3ccc(C)cc3)oc3ccccc23)n1	-9.1%	-0.7	-8.4%
CCc1ccc(NC(=O)c2ccc(F)c(S(=O)(=O)N3CCN(c4ccc(OC)cc4)CC3)c2)cc1	-39.4%	-12.2	?
CC(=O)O[C@]1(C(C)=O)CC[C@H]2[C@@H]3C=C(C)C4=CC(=O)CC[C@]4(C)[C@@H]3CC[C@@]21C	-7.0%	/	-1.7%
[O-][n+]1ccccc1SSc1cccc[n+]1[O-]	-74.5%[25.1 µM]	3.7	?
Cc1cc(SCc2sc(-c3ccc(C(F)(F)F)cc3)nc2C)ccc1OCC(=O)O	21.4%	/	14.0%
CCCCN1C(=O)c2[nH]nc(-c3ccccc3O)c2C1c1ccc(OCc2ccccc2)cc1 (configuration not stated)	-89.8%	42.1	25.1µM*
NC(=O)c1c(OCc2c(F)cc(Br)cc2F)nsc1NC(=O)NCCCCN1CCCC1	-22.6%	/	-19.9%
COc1ccc(CNC(=O)c2ccc(CS(=O)(=O)c3ccc(OC)cc3)o2)cc1	-20.5%	-10.5	-28.9%
Cc1cccc(N(C)C(CNS(=O)(=O)c2ccccc2)c2ccccc2)c1 (configuration not stated)	-30.5%	-3.4	?
